“And” between values parts separate entries of the source, which are not always exact repeats. Equal entries are not always repeated. Records with an inconclusive call do not appear. The source made the active and inactive calls. The call rests on the fitted dose curve; in most records, active means well fitted inhibition curve with a large enough effect in the main read-out, with a control signal flat (not every such curve was filed as active); inconclusive means small, poorly fitted or top-dose-only effect, or effect the other way, or a change in a side signal; inactive means no such curve, though single readings can be large or run the other way.
Potency means the concentration at half of the fitted maximal effect.

This experiment in a line: Nrf2 qHTS screen for inhibitors: Validation (AID 493153). As to conditions: A549 ARE-Fluc reporter, 18-24 h; Potency: luciferase luminescence; viability change: measured here: cytotoxicity max response; luciferase luminescence, at 46.1 µM (top of the series). From the text:
NIH Molecular Libraries Probe Production Network [MLPCN] NIH Chemical Genomics Center [NCGC] MLPCN Grant: R03-MH092170-01 Assay Provider: Shyam Biswal, Johns Hopkins University Assay Overview: Nrf2 is a transcription factor that maintains cellular redox homoestasis and protects cells from xenobiotics. Nrf2 binds to the antioxidant response element (ARE) to induce gene expression of a broad spectrum of genes that encode for antioxidants. […] Finding a small molecule that act as an inhibitor of Nrf2 function would represent a novel therapeutic target that could lead to improvement in survival of patients undergoing chemo- and/or radio- therapy. 1. Shibata, T., et al., Genetic Alteration of Keap1 Confers Constitutive Nrf2 Activation and Resistance to Chemotherapy in Gallbladder Cancer. Gastroenterology, 2008. 2. Sjoblom, T., et al., The consensus coding sequences of human breast and colorectal cancers. Science, 2006. 314(5797): p. 268-74.
Assay Protocol Summary: A concentration-response assay was performed with A549 ARE_Fluc cells which are suspended in 5% FBS OPTI-MEM. Five uL were dispensed into 1536-well white TC-treated plate using the Kalypsys dispenser to achieve a density of 5000 cells/well in all columns except column 1. The plate is incubated at 37deg C at 5% CO2 for 2 hours before 23 nL of compounds are added with the Kalypsys pin tool equipped with a 1,536-pin array containing 10-nL slotted pins (FP1S10, 0.457-mm diameter, 50.8 mm long; V&P Scientific). The control compounds Budesonide and Staurosporine are both added at a concentration of 2mM and Budesonide is also added as a 1:10 titration, starting at 200uM, to achieve dose-response. After an 18-24 hour incubation at 37deg C at 5% CO2, 5ul of medium is added to column 1. Afterwards 1ul of 5x of CellTiter-Fluor (Promega) is added to every well. The plate is then incubated at 37deg C at 5% CO2 for 30 minutes before they are read on the ViewLux (Perkin Elmer) for a fluorescent read Ex=405(10)/Em=525(10) for a 3 second exposure, 2x binning, and high gain. Then 3 uL of 3x BugLite is dispensed into all wells and the plate is incubated at ambient room temperature for 15 minutes. Afterwards another ViewLux read is performed using the clear filter to get a luminescent read with the settings of 40 second exposure, 2x binning, and high gain. Cytotoxicity is assessed through the first fluorescent read and then biochemical activity against Nrf2 is measured in the luminescent read.
(Quantitative high-throughput screening tests each substance at several concentrations.)
As to `CC[C@@H](CO)NC(=O)[C@@H]1C=C2c3cccc4[nH]cc(c34)C[C@H]2N(C)C1`, the Potency result is “inactive” and the viability change is -12.7%.
For the compound `NN=C(N)N`, the viability change was 4.74% and 3.63%; the Potency entry was “inactive”.
For `CC(O)(CS(=O)(=O)c1ccc(F)cc1)C(=O)Nc1ccc(C#N)c(C(F)(F)F)c1` (stereo not given), the viability change is -8.54% and the Potency result is “inactive”.
For `COc1ccc(Cc2nccc3cc(OC)c(OC)cc23)cc1OC`, in that order: -7.85% and 7.31 µM (active).
For `O=c1[nH]c2ccccc2n1CCCN1CCC(n2c(=O)[nH]c3cc(Cl)ccc32)CC1`, in that order: -5.95% and “inactive”.
In the same order, the values of `CCCN1CCC[C@@H]2Cc3nc(N)ncc3C[C@H]21` are 1.56% and “inactive”.
As to `CC(C)=CCOc1c2occc2cc2ccc(=O)oc12`, the Potency entry was “inactive” and the viability change is 0.848%.
With `Cc1cccc(C)c1NC(=O)CN1CCCC1=O`, the Potency entry is “inactive” and the viability change is -4.1%.
For `O=C1NCN(c2ccccc2)C12CCN(CC1COc3ccccc3O1)CC2` (stereo not given), in that order: “inactive” and 1.49%.
For the compound `CCC1(C2=NCCN2)Cc2ccccc2O1` (stereo not given), the viability change stood at 1.87% and the Potency entry was “inactive”.
Take `COc1ccc(C(CN(C)C)C2(O)CCCCC2)cc1` (stereo not given): the Potency result was “inactive” and the viability change came to 3.45%.
On to `NCC(CC(=O)O)c1ccc(Cl)cc1` (stereo not given), for which the Potency was 9.2 µM (active) and the viability change worked out at 12.6%.
For `CC(CCc1ccccc1)NC(C)C(O)c1ccc(O)cc1` (stereo not given), in that order: “inactive” and -10.8%.
For `Nc1ccncc1`, in that order: “inactive” and -2.07%.
For `Cc1ccc(S(=O)(=O)N[C@@H](CCCCN)C(=O)CCl)cc1`, in that order: “inactive” and -2.81%.
Consider `NCC1(CC(=O)O)CCCCC1`, for which the viability change is 10.1% and the Potency entry was “inactive”.
In the same order, the values of `N#CC(C#N)=Cc1ccc(O)c(O)c1` are -7.57% and “inactive”.
Take `CC[C@@H](CO)NC(=O)[C@@H]1C=C2c3cccc4c3c(cn4C)C[C@H]2N(C)C1`: the Potency result is “inactive” and the viability change was -1.92%.
For `COc1ccccc1N1CCNCC1`, in that order: “inactive” and 10.4%.
In the same order, the values of `Cc1cccc(C)c1NC1=NCCCS1` are “inactive” and -1.16%.

The values above are taken from PubChem BioAssay (NCATS).
